The text below walks through data of the supplement of paper PMC7411054.

Holding throughout (conditions): treatment time: 24 h
For test [1], the system named is A549-ACTB-RAB5A. The test is described as follows: lowest phenotypically active concentration; higher = less potent. Put shortly: (§1)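 Each of fifteen gene-edited A549, HepG2 and WPMY1 reporter lines, marked with BFP for segmentation and GFP and RFP/FusionRed, was treated in four wells at 0.3, 1, 3 or 9 µM for 24 h prior to live imaging. Normalisation of per-well live-cell features used solvent control wells. Deviation needed ≥3 of 4 wells beyond the 95th percentile of control Euclidean distances, and reproducibility needed a median replicate Pearson correlation above the 95th percentile of non-replicates. Both were required for phenotypic activity.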

For test [2], the system named is A549-GM130-SQSTM1. The description is as above. Put shortly: as §1
Test [3] has as its system A549-TUBA1B-RELA. The test is described as above. Summed up: as §1
In test [4] the test system is HepG2-ACTB-RAB5A. The description is as above. Put shortly: as §1
Test [5] deals with WPMY1-CANX-COX4. The description is as above. Summed up: as §1
In test [6] the test system is A549-ACTB-RAB5A. The test is described as follows: phenotypically active (imaging signature differs from DMSO and reproducible) at any of 0.3-9 uM (binary (1 = active, 0 = inactive)); higher = active. Put shortly:
as §1

Test [7] has as its system A549-CANX-COX4. The description is as above. Summed up:
as §1

Test [8] concerns A549-GM130-SQSTM1. Described as above. Summed up: as §1
The test system of test [9] is A549-TP53BP1-CLTA. The test is described as above. Summed up:
as §1

The test system of test [10] is A549-TUBA1B-RELA. Described as above. Put shortly:
as §1

In test [11] the test system is HepG2-ACTB-RAB5A. The description is as above. Put shortly:
as §1

Test [12] deals with HepG2-CANX-COX4. The description is as above. Summed up: as §1
Test [13] concerns HepG2-GM130-SQSTM1. Described as above. Summed up: as §1
The subject of test [14] is HepG2-TP53BP1-CLTA. The test is described as above. Put shortly:
as §1

Test [15] relates to HepG2-TUBA1B-RELA. Described as above. Summed up:
as §1

For test [16], the system named is WPMY1-ACTB-RAB5A. The test is described as above. Summed up:
as §1

In test [17] the test system is WPMY1-CANX-COX4. Described as above. Put shortly: as §1
Test [18] has as its system WPMY1-GM130-SQSTM1. Described as above. Summed up: as §1
In test [19] the test system is WPMY1-TP53BP1-CLTA. Described as above. Summed up: as §1
In test [20] the test system is WPMY1-TUBA1B-RELA. Described as above. Put shortly: as §1

For the molecule `CN(C)C(=O)C(CCN1CCC(O)(c2ccc(Cl)cc2)CC1)(c1ccccc1)c1ccccc1` [loperamide], the “lowest phenotypically active concentration” value in test [1] was determined as 3 µM; in test [2] it was 9 µM; in test [3], 3 µM; in [4] it was 3 µM; in [5] it was 9 µM. The phenotypically active in test [6], in test [7], in test [8], in test [9], in [10] and in [11] was 1 (active) each time. Further, the phenotypically active in test [12] was 0 (inactive); in [13], 1 (active); in test [14], 1 (active); in [15] it was 1 (active); in test [16], 1 (active); in [17], 1 (active). Besides, the phenotypically active in [18], in test [19] and in test [20] was 1 (active) in each case.
Turning to `CN(C)CC(=O)N1CCC[C@@H](n2nc(-c3ccc(Oc4ccccc4)cc3)c3c(N)ncnc32)C1`, the “lowest phenotypically active concentration” value amounted to 1 µM in test [1]; 1 µM in [2]; 1 µM in [3]; 1 µM in test [4]; 9 µM in [5]. The phenotypically active in test [6], in [7], in test [8], in [9], in test [10] and in test [11] was 1 (active) in each case. Besides, the phenotypically active in test [12], in test [13], in test [14], in [15], in test [16] and in test [17] was 1 (active) throughout. In addition, the phenotypically active in test [18], in test [19] and in [20] was 1 (active) each time.
With `CNC(=O)c1cc(Oc2ccc(NC(=O)Nc3ccc(Cl)c(C(F)(F)F)c3)cc2)ccn1` [sorafenib], the “lowest phenotypically active concentration” value in test [1] was determined as 3 µM; in test [2], 9 µM; in [3], 9 µM; in [4], 9 µM; in test [5], 3 µM. For the same molecule, the phenotypically active in [6], in test [7], in test [8], in test [9], in test [10] and in [11] was 1 (active) in each case. Also, the phenotypically active in [12], in test [13], in [14], in test [15], in [16] and in test [17] was 1 (active) in each case. The phenotypically active in test [18] is 1 (active); in test [19], 0 (inactive); in [20], 1 (active).
As for `O=C(O)[C@]1(Cc2cccc(Nc3nccs3)n2)CC[C@@H](Oc2cccc(Cl)c2F)CC1`, the “lowest phenotypically active concentration” value in test [1] is not above 0.3 µM; in [2] it was not above 0.3 µM; in [3], 1 µM; in test [4] it was not above 0.3 µM; in test [5] it was 1 µM. Besides, the phenotypically active in test [6], in test [7], in [8], in [9], in [10] and in [11] was 1 (active) each time. Besides, the phenotypically active in [12], in test [13], in [14], in test [15], in [16] and in test [17] was 1 (active) each time. The phenotypically active is 0 (inactive) in test [18], 1 (active) in test [19] and 1 (active) in test [20].
Take `CC(C)(C)c1nc(-c2cccc(NS(=O)(=O)c3c(F)cccc3F)c2F)c(-c2ccnc(N)n2)s1` [dabrafenib]: the “lowest phenotypically active concentration” value in test [1] is not above 0.3 µM; in test [2], not above 0.3 µM; in test [3], not above 0.3 µM; in [4], 3 µM; in test [5], 1 µM. In addition, the phenotypically active in test [6], in [7], in [8], in test [9], in test [10] and in [11] was 1 (active) each time. Further, the phenotypically active in [12], in [13], in test [14], in test [15], in [16] and in [17] was 1 (active) throughout. The phenotypically active is 0 (inactive) in test [18], 0 (inactive) in test [19] and 1 (active) in test [20].
